# Screens as filed in PubChem BioAssay.
# Rows were chosen to be rich in hits. Some 4.9% of all compounds tested hit in one or more screens of this group.
# PP5 primary = inhibitors of human protein phosphatase 5 (PP5); P53041; purified PP5c, OMFP substrate fluorescence; inhibition, % at 6.7 µM; 320,000 tested, 0.18% active; AID 1987;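 active = inhibition above the campaign's mean inhibition across all tested compounds plus 3 SD, cut at about 9.5% in these data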;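 also: 0% = DMSO only and 100% = 100 µM cantharidin control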
# Mdm2-MdmX inh = inhibitors of human Mdm2/MdmX interaction; O15151+Q00987; SaOS-2 split-luciferase Mdm2/MdmX complementation, luminescence; inhibition, % at 8 µM; 330,000 tested, 3% active; AID 485346;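 active = inhibition of at least 50% at 8 µM in the primary screen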
# Calb FLC = C. albicans growth modulation with fluconazole | C. albicans CaCi-2 (fluconazole-resistant clinical isolate) + fluconazole, Alamar Blue growth, 48 h | growth inhibition, % (test concentration not listed) | 300,000 tested, 0.57% active;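 active = growth inhibition above about 58% in most replicates, limit read from the data, passing the limit was not always enough; inconclusive = exactly half the replicates above a set limit; inactive = most replicates below a set limit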;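 also: all wells also contain fluconazole at 8 µg/ml as a sub-toxic cotreatment; 0% = median of DMSO wells and 100% = median of geldanamycin control wells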
# CSC inhib = blocks cancer stem cells | cancer stem cell-like cells viability, luminescence | inhibition, % at 7.5 µM | 300,000 tested, 1.1% active; in the data active = inhibition above about 75%; inconclusive = no clear call, values can overlap the other calls; tested in HMLE shEcad cells
# Beta apoptosis = beta cell apoptosis inhibition. INS-1E cytokine-induced death, ATP luminescence, 48 h; percent of positive-control rescue, neutral wells zero. protection from apoptosis, % (concentration not given with the values). 300,000 tested, 0.8% active. AID 435005;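 active = Every replicate reaches about 75%, or at least half do and their mean reaches it too, limit read from the data; inconclusive = At least half of replicates reach the limit but their mean does not; inactive = Under half of replicates reach the limit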;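 also: 0% = cytokine-treated negative control wells and 100% = positive control rescue; higher means more ATP so stronger rescue from cytokine killing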
# PP1 counter = PP1-alpha (human) inhibition in PP5 counter-screen; purified PP1alpha, OMFP fluorescence; inhibition, % at 6.7 µM; 320,000 tested, 0.9% active; AID 2235;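 active = inhibition above the mean inhibition of all tested compounds plus 3 SD, computed separately for each screening campaign, cut at about 15% in these data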
# Target sequence (P62136 whole entry, looked up): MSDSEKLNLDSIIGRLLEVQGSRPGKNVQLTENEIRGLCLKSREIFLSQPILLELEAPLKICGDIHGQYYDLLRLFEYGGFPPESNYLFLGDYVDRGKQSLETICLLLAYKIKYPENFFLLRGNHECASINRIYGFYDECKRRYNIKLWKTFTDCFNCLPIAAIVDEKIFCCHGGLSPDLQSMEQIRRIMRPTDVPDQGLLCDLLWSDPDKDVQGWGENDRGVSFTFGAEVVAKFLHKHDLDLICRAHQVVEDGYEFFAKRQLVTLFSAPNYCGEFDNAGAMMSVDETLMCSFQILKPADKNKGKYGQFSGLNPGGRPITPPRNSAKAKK
# PP1 inh confirm = human PP1 phosphatase inhibition, confirmation; shares compounds with PP1 counter; purified PP1alpha, OMFP substrate fluorescence; inhibition, % at 6.7 µM; 1,900 tested, 52% active;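 active = mean PP1 inhibition above a set limit taken from the earlier primary screen, cut at about 15% in these data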
# PP5 inh counter = PP5 phosphatase inhibition, counter-screen for PP1 inhibitors | shares compounds with PP1 counter | purified PP5c, OMFP fluorescence | inhibition, % at 6.7 µM | 1,900 tested, 4% active;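 active = mean PP5 inhibition over triplicate wells above about 9.5% taken from the earlier PP1 screen, limit read from the data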
# Mdm2-MdmX conf = confirmation of human Mdm2/MdmX interaction inhibitors; shares compounds with Mdm2-MdmX inh; Mdm2-MdmX binding, luminescent assay; inhibition, % at 8 µM; 10,000 tested, 55% active; AID 489028; in the data active = inhibition above about 40%
# FLuc counter = inhibits full-length luciferase, flagging false Mdm2/MdmX hits; shares compounds with Mdm2-MdmX inh; inhibition, % at 8 µM; SaOS-2 full-length luciferase counterscreen, luminescence; 6,200 tested, 77% active;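 active = mean inhibition at 8 µM reaching about 37%, which flags the compound as non-specific, limit read from the data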;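 also: p53-null SaOS-2 cells with luciferase driven by a doxycycline-inducible promoter; compound on cells about two nights before reading with doxycycline added after day one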
# Starred values were filed as active, the others as inactive; u = inconclusive; x = not tested or not shown.
SMILES,PP5 primary,Mdm2-MdmX inh,Calb FLC,CSC inhib,Beta apoptosis,PP1 counter,PP1 inh confirm,PP5 inh counter,Mdm2-MdmX conf,FLuc counter
Cc1cccc(Nc2nnc(-c3ccc(C(=O)N4C[C@H]5C[C@H](C4)c4cccc(=O)n4C5)cc3)c3ccccc23)c1,1,15,3,-12,15,3,x,x,x,x
COc1ccccc1OCC(O)CN1CCN(C(=O)c2ccccc2)CC1 (stereo not drawn),-1,1,-3,-4,2,-12,x,x,x,x
Nc1cc(=O)[nH]c(SCC(=O)Nc2cc(S(=O)(=O)N3CCCCC3)ccc2Cl)n1,0,-12,x,-9,-3,1,x,x,x,x
COc1cccc(-c2nnc(NC(=O)c3ccc(Cl)s3)o2)c1,-1,61*,35,51,x,22*,25*,-5,17,x
CCCOC(=O)c1[nH]c2c(c1C)C(=O)CC(c1ccc(OC)c(OC)c1)C2 (stereo not drawn),0,-16,7,-16,-1,0,x,x,x,x
C=CCSC1=N/C(=C\c2cc(OCC)c(OC(C)=O)c([N+](=O)[O-])c2)C(=O)S1,2,33,6,5,-4,3,x,x,x,x
O=C(COC(=O)c1ccccn1)NC(=O)c1ccccc1,3,-5,x,x,1,4,x,x,x,x
CCCCC(=O)NC(c1ccccc1)c1ccc2cccnc2c1O (stereo not drawn),2,72*,89*,110*,99*,21*,13,-5,88*,50*
COc1ccc2nc(N=NC3=C(O)CC(C)(C)CC3=O)sc2c1,2,12,19,x,2,0,x,x,x,x
CC[C@H](C)[C@@H](C(=O)NCCCCCCCCCCC(=O)N1CCN(C(=O)OC(C)(C)C)CC1)n1cc(CCCCN=C(NC(=O)OC(C)(C)C)NC(=O)OC(C)(C)C)nn1,5,64*,x,4,112*,19*,30*,2,25,x
Cc1cc(C#N)c(C)n1-c1cc(S(=O)(=O)N2CCOCC2)ccc1N1CCCC1,0,-8,x,1,-6,11,x,x,x,x
NC(=O)[C@H]1CC2(CC(c3cccc(NC(=O)CC(c4ccccc4)c4ccccc4)c3)=NO2)CN1C(=O)CC(c1ccccc1)c1ccccc1 (stereo partly drawn),5,68*,19,13,-3,22*,29*,12*,52*,57*
Cn1cccc1-c1cc(C(=O)N/N=C/c2cc(Br)ccc2O)[nH]n1,1,74*,33,x,21,21*,22*,-4,78*,26
O=C(N/N=C/c1cc(Br)cc([N+](=O)[O-])c1O)c1ccc(NC(=O)c2ccc(F)cc2)cc1,3,56*,8,42,46,22*,35*,0,37,60*
Fc1ccc(-[n+]2nc(Nc3ccccc3)sc2-c2c3ccccc3cc3ccccc23)cc1,2,100*,17,103*,67,22*,5,1,90*,42*
C#CCOCCOCCOCCNc1nc(N2CCN(C(=O)CCCCCCCCCCNC(=O)[C@H]([C@@H](C)CC)n3cc(CCCCCN)nn3)CC2)nc(N2CCN(C(=O)CCCCCCCCCCNC(=O)[C@H](CO)n3cc(CCCCCN)nn3)CC2)n1,5,90*,x,3,56,53*,26*,-2,1,x
CCC(C)(C(=O)NC1CCCC1)N(C(=O)CNC(=O)c1ccccc1)c1c(C)n(C)n(-c2ccccc2)c1=O (stereo not drawn),0,1,-26,-7,-1,-4,x,x,x,x
Fc1ccc(Nc2nc(NCc3ccco3)c3ccccc3n2)cc1,3,77*,-2,86*,44,20*,-1,0,13,x
Cc1cc(C(=O)CN2C(=O)C3CC=CCC3C2=O)c(C)n1-c1ccccc1 (stereo not drawn),2,0,-1,-4,2,1,x,x,x,x
